Consider six molecules from ChEMBL document CHEMBL1961873, “Compounds: GSK PKIS; Assays: Nanosyn kinase panel” (2012).

For assay [1], the target named is High affinity nerve growth factor receptor (Homo sapiens) (UniProt P04629). The following applies: at 1 µM.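 Further: each value is the mean percent inhibition of TRKA.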
For assay [2], the target named is BDNF/NT-3 growth factors receptor (Homo sapiens) (UniProt Q16620). The following applies: at 0.1 µM.
The target is the same in assay [3]. To be noted: at 1 µM.
The target of assay [4] is NT-3 growth factor receptor (Homo sapiens) (UniProt Q16288). To be noted: at 0.1 µM.
Sequence of NT-3 growth factor receptor (Homo sapiens) (Q16288 32-839 limits assumed): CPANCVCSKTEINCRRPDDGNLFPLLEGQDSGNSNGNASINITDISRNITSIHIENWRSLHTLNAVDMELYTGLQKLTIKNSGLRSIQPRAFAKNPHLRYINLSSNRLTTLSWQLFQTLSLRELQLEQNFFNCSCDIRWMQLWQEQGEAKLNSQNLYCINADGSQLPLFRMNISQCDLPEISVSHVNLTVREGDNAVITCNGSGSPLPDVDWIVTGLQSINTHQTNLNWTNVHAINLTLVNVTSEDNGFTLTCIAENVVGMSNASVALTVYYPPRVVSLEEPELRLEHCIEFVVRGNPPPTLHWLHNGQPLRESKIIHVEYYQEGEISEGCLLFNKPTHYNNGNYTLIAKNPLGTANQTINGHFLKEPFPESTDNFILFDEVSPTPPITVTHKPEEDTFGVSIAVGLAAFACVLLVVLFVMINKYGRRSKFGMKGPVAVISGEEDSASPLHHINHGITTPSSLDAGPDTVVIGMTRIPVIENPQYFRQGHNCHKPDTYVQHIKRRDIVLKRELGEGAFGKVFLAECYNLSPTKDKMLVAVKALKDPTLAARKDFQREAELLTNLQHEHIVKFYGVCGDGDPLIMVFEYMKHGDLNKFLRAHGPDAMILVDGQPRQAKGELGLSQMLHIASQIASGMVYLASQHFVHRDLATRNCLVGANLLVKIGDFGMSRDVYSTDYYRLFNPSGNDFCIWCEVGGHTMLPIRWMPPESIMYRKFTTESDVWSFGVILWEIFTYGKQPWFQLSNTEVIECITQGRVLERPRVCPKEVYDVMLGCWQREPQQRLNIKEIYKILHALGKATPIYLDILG
For assay [5] the target is unchanged. The following applies: at 1 µM.
In assay [6] the target is T1, Tyrosine-protein kinase TXK (Homo sapiens) (UniProt P42681).
T1 sequence (whole entry): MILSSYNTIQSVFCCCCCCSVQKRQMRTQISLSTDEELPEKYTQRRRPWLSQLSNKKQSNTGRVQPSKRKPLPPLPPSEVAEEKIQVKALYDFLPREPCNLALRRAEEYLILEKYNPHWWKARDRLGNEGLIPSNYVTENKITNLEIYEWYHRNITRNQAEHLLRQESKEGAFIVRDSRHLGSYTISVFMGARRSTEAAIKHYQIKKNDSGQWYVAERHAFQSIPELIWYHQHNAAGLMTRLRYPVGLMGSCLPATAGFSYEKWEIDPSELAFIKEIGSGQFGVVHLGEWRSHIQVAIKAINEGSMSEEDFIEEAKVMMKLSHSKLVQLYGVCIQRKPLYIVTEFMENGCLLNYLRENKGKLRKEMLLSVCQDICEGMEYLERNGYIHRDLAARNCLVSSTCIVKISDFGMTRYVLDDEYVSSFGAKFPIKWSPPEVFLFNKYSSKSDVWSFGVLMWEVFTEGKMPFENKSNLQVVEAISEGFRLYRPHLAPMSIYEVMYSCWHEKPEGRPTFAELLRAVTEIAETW
The following applies: at 0.1 µM.

Assay [7] has as its target T1, Tyrosine-protein kinase TXK (Homo sapiens). The following applies: at 1 µM.
In assay [8] the target is Non-receptor tyrosine-protein kinase TYK2 (Homo sapiens) (UniProt P29597). To be noted: at 0.1 µM.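 Further: each value is a mean of the inhibition readings.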
Assay [9] deals with T2, Dual specificity protein kinase TTK (Homo sapiens) (UniProt P33981).
T2 sequence (whole entry): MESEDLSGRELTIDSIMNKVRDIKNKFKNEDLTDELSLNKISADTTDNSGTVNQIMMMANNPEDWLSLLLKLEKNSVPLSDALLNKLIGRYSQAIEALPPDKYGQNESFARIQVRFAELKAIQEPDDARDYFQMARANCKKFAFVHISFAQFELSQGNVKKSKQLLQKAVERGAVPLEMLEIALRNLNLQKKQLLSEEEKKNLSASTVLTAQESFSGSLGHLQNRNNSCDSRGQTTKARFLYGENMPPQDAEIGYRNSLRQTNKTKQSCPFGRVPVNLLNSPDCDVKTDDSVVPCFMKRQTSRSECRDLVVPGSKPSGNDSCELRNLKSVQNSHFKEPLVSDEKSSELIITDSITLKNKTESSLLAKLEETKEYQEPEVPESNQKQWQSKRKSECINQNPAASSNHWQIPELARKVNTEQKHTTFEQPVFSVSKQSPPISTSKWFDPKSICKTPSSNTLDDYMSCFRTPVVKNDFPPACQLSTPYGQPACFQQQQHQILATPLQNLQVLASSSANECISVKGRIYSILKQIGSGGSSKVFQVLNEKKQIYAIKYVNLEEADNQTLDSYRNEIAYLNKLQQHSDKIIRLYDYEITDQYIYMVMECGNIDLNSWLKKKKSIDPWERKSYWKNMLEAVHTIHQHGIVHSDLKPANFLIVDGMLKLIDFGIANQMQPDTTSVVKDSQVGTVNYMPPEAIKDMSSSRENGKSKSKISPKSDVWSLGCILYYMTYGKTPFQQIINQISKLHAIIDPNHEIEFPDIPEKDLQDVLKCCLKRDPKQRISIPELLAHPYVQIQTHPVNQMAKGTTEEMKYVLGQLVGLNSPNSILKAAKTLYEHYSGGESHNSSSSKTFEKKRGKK
To be noted: at 1 µM.

Assay [10] concerns the target T3, Aurora kinase A (Homo sapiens) (UniProt O14965).
T3 sequence (whole entry): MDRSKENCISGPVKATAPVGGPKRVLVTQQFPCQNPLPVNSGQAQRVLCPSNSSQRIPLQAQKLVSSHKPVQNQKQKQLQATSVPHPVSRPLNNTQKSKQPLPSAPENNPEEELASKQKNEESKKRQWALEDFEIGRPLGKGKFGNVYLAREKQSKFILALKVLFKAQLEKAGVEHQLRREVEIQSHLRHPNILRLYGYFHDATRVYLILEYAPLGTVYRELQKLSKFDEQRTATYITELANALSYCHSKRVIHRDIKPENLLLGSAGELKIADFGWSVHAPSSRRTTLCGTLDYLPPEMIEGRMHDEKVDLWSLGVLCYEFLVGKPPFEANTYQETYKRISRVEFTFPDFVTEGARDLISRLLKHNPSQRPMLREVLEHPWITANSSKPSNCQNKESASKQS
To be noted: at 0.1 µM.

In assay [11] the target is T3, Aurora kinase A (Homo sapiens). The following applies: at 1 µM.
Assay [12] addresses Aurora kinase B (Homo sapiens) (UniProt Q96GD4). To be noted: at 0.1 µM.
Assay [13] has the same target. To be noted: at 1 µM.
In assay [14] the target is T4, Aurora kinase C (Homo sapiens) (UniProt Q9UQB9).
T4 sequence (whole entry): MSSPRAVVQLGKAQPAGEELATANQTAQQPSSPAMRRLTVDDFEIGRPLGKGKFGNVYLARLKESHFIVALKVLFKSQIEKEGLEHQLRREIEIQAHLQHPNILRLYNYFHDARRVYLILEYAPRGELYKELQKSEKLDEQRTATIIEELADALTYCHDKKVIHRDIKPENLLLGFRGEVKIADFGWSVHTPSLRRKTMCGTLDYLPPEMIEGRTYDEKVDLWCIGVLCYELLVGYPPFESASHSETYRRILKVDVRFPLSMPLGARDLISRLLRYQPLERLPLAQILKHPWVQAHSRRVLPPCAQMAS
To be noted: at 0.1 µM.

The target of assay [15] is T4, Aurora kinase C (Homo sapiens). The following applies: at 1 µM.
Assay [16] has as its target Serine/threonine-protein kinase 10 (Homo sapiens) (UniProt O94804). The following applies: at 0.1 µM.
The target is the same in assay [17]. To be noted: at 1 µM.
The target in assay [18] is T5, Mitogen-activated protein kinase kinase kinase kinase 2 (Homo sapiens) (UniProt Q12851).
T5 sequence (whole entry): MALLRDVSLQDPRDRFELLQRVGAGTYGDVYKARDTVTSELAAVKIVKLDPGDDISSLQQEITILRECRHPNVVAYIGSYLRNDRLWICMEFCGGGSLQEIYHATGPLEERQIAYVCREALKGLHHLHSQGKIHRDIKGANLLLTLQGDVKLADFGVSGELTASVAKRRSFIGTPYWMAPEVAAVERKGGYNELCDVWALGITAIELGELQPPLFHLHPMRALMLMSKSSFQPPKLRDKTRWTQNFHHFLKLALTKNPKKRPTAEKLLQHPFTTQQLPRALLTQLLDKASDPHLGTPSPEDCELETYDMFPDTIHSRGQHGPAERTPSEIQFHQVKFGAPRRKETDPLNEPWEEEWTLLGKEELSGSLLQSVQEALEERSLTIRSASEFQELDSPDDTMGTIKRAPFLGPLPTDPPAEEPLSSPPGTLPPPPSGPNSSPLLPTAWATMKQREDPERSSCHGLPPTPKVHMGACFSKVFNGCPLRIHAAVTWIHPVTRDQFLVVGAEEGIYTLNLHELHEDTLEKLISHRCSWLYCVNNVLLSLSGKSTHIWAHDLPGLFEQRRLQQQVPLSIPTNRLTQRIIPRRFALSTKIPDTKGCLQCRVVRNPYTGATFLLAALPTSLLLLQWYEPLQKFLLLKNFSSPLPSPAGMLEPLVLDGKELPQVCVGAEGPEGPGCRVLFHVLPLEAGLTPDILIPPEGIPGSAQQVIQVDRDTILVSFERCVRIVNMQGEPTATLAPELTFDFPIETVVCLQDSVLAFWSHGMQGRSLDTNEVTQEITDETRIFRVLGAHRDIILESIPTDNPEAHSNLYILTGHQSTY
The following applies: at 0.1 µM.

In assay [19] the target is T5, Mitogen-activated protein kinase kinase kinase kinase 2 (Homo sapiens). The following applies: at 1 µM.
For assay [20], the target named is Mitogen-activated protein kinase kinase kinase kinase 4 (Homo sapiens) (UniProt O95819). The following applies: at 0.1 µM.
Sequence of Mitogen-activated protein kinase kinase kinase kinase 4 (Homo sapiens) (O95819 2-1239 limits assumed): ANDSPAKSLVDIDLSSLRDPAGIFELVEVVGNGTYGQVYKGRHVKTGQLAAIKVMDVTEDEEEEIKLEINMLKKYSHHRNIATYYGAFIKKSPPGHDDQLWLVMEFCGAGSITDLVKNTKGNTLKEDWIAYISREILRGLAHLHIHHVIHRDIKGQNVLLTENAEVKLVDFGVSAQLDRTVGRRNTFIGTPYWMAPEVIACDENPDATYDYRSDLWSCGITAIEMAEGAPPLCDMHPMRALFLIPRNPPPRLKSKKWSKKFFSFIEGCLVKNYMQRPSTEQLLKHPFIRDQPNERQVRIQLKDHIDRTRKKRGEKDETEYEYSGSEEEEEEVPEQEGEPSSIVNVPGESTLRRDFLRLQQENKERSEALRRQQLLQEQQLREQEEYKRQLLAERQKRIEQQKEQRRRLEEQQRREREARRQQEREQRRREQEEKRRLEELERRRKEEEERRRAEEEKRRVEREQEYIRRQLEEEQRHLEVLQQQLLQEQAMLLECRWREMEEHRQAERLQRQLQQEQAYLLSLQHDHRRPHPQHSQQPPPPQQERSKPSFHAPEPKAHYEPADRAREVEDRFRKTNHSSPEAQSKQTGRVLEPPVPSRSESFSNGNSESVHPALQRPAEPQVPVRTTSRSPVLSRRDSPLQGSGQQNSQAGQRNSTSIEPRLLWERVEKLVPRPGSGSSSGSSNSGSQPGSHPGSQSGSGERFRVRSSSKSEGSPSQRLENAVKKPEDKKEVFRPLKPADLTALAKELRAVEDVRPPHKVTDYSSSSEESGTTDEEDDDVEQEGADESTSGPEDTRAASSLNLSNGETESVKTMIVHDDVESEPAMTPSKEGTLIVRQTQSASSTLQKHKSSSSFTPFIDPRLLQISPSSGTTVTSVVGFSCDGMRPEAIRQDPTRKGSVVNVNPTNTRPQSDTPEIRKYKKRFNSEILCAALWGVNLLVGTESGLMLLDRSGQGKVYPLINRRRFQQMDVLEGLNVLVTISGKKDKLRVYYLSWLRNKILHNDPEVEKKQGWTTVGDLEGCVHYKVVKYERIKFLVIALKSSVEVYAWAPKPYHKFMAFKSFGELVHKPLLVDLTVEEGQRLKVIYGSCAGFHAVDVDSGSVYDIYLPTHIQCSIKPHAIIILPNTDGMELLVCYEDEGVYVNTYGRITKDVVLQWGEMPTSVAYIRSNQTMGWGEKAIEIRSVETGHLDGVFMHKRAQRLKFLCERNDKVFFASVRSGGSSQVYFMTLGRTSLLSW

Sequence of High affinity nerve growth factor receptor (Homo sapiens) (P04629 33-796 limits assumed): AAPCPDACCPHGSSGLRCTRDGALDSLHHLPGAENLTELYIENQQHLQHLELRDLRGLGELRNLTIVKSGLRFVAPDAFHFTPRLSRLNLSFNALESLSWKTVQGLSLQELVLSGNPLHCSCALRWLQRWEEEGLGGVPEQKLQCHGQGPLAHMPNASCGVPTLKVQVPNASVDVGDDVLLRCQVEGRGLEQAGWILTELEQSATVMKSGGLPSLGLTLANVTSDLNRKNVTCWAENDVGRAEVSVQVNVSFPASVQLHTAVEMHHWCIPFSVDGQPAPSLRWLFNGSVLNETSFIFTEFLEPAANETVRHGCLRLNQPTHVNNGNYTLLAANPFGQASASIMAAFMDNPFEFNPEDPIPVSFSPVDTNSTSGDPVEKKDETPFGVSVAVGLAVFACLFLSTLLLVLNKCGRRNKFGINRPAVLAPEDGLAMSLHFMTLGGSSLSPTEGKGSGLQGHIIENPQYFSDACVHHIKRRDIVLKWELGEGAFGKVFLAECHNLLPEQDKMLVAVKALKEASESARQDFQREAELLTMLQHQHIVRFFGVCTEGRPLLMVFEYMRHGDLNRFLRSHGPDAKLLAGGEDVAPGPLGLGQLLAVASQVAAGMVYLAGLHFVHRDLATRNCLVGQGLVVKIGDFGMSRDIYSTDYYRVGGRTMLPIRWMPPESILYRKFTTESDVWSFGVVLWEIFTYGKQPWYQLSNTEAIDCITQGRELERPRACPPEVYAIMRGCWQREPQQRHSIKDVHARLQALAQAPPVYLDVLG
Sequence of Aurora kinase B (Homo sapiens) (Q96GD4 whole entry): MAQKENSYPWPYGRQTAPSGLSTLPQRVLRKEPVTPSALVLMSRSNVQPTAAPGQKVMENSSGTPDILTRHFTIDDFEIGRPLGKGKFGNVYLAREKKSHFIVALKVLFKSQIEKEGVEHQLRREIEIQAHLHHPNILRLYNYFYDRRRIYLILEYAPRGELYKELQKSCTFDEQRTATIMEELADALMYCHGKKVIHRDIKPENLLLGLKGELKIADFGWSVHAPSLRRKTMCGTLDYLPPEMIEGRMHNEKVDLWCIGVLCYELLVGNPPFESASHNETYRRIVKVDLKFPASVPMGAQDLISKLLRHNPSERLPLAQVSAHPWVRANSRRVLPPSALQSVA
Sequence of Serine/threonine-protein kinase 10 (Homo sapiens) (O94804 whole entry, looked up): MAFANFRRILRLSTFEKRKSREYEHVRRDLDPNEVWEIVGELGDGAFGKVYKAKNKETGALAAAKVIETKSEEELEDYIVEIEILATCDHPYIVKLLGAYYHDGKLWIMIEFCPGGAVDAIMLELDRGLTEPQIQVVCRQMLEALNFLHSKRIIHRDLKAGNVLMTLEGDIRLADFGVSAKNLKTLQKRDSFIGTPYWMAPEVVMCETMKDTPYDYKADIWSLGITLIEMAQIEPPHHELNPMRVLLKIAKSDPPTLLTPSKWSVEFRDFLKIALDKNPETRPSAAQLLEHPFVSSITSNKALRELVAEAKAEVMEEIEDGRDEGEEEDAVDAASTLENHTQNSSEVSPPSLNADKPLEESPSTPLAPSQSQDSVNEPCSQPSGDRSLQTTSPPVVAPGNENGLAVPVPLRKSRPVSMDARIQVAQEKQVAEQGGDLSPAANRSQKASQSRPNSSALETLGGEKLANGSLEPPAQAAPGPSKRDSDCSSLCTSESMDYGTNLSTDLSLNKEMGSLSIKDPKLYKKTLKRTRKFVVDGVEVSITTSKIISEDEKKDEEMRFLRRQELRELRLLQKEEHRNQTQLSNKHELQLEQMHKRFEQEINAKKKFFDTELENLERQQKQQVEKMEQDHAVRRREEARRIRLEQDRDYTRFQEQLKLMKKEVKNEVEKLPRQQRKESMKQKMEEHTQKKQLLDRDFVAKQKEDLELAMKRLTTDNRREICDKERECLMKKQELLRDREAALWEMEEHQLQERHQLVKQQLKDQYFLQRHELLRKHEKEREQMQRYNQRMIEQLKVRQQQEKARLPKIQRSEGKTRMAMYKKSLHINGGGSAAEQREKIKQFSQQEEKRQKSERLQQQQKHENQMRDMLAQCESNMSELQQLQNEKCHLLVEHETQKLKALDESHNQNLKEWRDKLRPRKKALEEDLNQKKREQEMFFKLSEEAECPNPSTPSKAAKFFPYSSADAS
Sequence of BDNF/NT-3 growth factors receptor (Homo sapiens) (Q16620 32-822 limits assumed): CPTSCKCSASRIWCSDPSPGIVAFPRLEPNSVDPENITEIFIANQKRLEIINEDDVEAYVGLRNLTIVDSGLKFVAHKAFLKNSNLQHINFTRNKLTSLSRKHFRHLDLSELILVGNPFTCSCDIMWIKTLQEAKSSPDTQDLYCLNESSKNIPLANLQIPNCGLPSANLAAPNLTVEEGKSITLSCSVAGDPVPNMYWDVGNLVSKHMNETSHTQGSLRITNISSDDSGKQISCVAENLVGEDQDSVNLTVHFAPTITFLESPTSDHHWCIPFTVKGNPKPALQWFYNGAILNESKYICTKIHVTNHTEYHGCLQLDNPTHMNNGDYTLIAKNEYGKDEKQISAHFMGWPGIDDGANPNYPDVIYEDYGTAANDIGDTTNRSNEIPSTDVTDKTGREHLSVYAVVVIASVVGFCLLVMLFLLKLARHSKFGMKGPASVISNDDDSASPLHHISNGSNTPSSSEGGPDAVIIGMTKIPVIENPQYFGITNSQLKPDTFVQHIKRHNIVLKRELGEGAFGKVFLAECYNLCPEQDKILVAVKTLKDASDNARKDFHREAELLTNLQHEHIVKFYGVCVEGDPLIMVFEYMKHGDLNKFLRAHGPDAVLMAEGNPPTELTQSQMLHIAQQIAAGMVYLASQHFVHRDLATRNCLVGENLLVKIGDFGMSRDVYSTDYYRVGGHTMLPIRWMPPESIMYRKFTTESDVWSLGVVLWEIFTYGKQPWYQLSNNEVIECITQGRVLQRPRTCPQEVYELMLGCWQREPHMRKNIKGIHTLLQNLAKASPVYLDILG

Usually inhibition stands for the drop in the measured response relative to a control, in per cent. As for `c1cc(-c2cnn3nc(N4CCOCC4)ccc23)nc(NC2CC2)n1`, the inhibition in [1] came to 0.98%; in assay [2], 1.83%; in assay [3], 1.21%; in assay [4], 1.5%; in assay [5] it was 2.55%; in assay [6], 3.34%. Also, the inhibition in assay [7] was 6.11%; in [8], -8.45%; in [9], 60.1%; in assay [10], 1.84%; in assay [11], 22%; in assay [12], 7.41%. For the same molecule, the inhibition was 46.8% in assay [13]; 7.39% in [14]; 75.5% in assay [15]; 5.74% in assay [16]; 12.1% in assay [17]; -0.22% in [18]. The inhibition in assay [19] worked out at 5.78%; in assay [20], 6.38%.

As to `CCN1CCC(CC(=O)Nc2n[nH]c3nnc(-c4cccc(F)c4F)cc23)CC1`, the inhibition is -2.79% in assay [1]; 0.47% in assay [2]; 0.8% in assay [3]; 0.17% in assay [4]; 0.31% in assay [5]; -0.72% in assay [6]. In addition, the inhibition in assay [7] is 3.03%; in assay [8], 0.26%; in assay [9] it was 1.38%; in assay [10], 3.98%; in assay [11], 2.34%; in assay [12] it was 0.22%. The inhibition in [13] came out at 4.4%; in [14], 1.43%; in [15], 4.58%; in assay [16] it was 3.88%; in assay [17], 4.08%; in assay [18] it was 0.29%. The inhibition in assay [19] is 5.3%; in assay [20] it was 2.42%.

For `NC(=O)c1sc(-n2cnc3ccc(C(F)(F)F)cc32)cc1OCc1ccccc1Br`, the inhibition in [1] turned out to be 1.97%; in assay [2], 4.43%; in [3], 2.79%; in [4], 4.04%; in [5] it was 4.67%; in assay [6], 1.39%. Moreover, the inhibition in [7] is -0.88%; in [8] it was -4.87%; in [9] it was 9.08%; in assay [10], 2.74%; in assay [11], 5.5%; in assay [12] it was 2.77%. Moreover, the inhibition in assay [13] is 5.43%; in assay [14] it was -0.7%; in assay [15], -6.73%; in assay [16], 9.21%; in assay [17], 26%; in assay [18] it was 0.79%. Also, the figures for the inhibition in [19] and in assay [20] were 8.19% and 4.62%, respectively.

Consider `Fc1ccc(-c2nn3ccccc3c2-c2ccncc2)cc1`, for which the inhibition is 0.45% in assay [1]; 0.38% in [2]; 0.3% in assay [3]; -0.15% in [4]; -0.76% in [5]; 2.39% in [6]. Also, the inhibition in [7] was 7.59%; in [8], 0.8%; in [9], 2.44%; in [10], 1.94%; in assay [11] it was 8.81%; in [12], -1.03%. Further, the inhibition in assay [13] came out at 4.77%; in [14], 0.61%; in [15] it was 2.01%; in assay [16], 2.07%; in assay [17] it was 1.79%; in assay [18], 2.33%. Also, the inhibition in [19] worked out at 7.42%; in assay [20] it was 5.52%.

As for `N#Cc1c(NC(=O)c2ccc(F)cc2)sc2c1CCCC2`, the inhibition was -0.28% in assay [1]; 0.21% in assay [2]; 0.82% in assay [3]; 0.15% in [4]; 1.15% in [5]; 1.7% in assay [6]. For the same molecule, the inhibition is 2.45% in [7]; -3.45% in assay [8]; 2.26% in assay [9]; 1.91% in assay [10]; 0.18% in assay [11]; 2.3% in [12]. Besides, the inhibition in assay [13] is 1.27%; in assay [14], 0.83%; in assay [15], -4.93%; in assay [16] it was 3.11%; in [17], 6.81%; in assay [18] it was 0.12%. The inhibition in assay [19] came out at 1.05%; in [20] it was 1.93%.

With `CCn1c(-c2nonc2N)nc2ccccc21`, the inhibition in [1] was 2.11%; in assay [2] it was 1.05%; in [3], -0.82%; in assay [4], 0.03%; in assay [5], 0.89%; in assay [6], 3.75%. Further, the inhibition in assay [7] was 6.72%; in assay [8], -1.66%; in [9], 7.51%; in assay [10] it was 2.42%; in [11], 7.95%; in [12], 0.55%. Moreover, the inhibition is 5.64% in [13]; -0.58% in [14]; 11.2% in assay [15]; 2.59% in assay [16]; 6.5% in assay [17]; 0.98% in assay [18]. Besides, the inhibition in assay [19] amounted to 3.67%; in assay [20], 4.69%.
